# Pf growth 48h: inhibits P. falciparum growth in the first generation, 48 h; P. falciparum luciferase growth in erythrocytes, 48 h; hit rate 5.9% among 310,000; AID 504832; Potency, µM (series often up to 28.7 µM), without a hit: top-dose activity change, negative = inhibition, hits mostly inhibitors; further: potency means the concentration at half of the fitted maximal effect; on the % scale 0 is the no-effect control and ±100 the full control effect
#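 Growth was read as firefly luciferase luminescence after a 48 h, 37 C, 5% CO2 exposure of compounds to reporter-bearing P. falciparum cultures (0.1% parasitemia, 2% hematocrit final) in Albumax-supplemented RPMI 1640.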
# Pf growth 96h: P. falciparum growth inhibition at 96 hour, primary screen for plastid delayed-death inhibitors. P. falciparum luciferase reporter growth, 96 h. Potency, µM (highest dose often 28.7 µM), for the others: at the highest dose activity change, negative = inhibition, most hits filed as inhibitors. AID 504834. hit rate 6.9% among 320,000; further: potency means the concentration at half of the fitted maximal effect; on the % scale 0 is the no-effect control and ±100 the full control effect
#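 Luminescence readout: decreased luciferase signal marks inhibited growth of reporter-expressing P. falciparum in infected red cells (2% hematocrit, 0.05% parasitemia final), exposed to compound two generations (96 h, 37 C, 5% CO2).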
# Shiga toxin inh: blocks Shiga toxin action in Vero cells; Vero cells, Shiga toxin protein synthesis inhibition reporter; inhibition, % at 38.7 µM; hit rate 9.2% among 290,000; in the data active means inhibition mostly above about 28%, no sharp cut-off; inactive means mostly below about 43%; further: 0% is about no effect
# CHX counter: affects cycloheximide protein synthesis inhibition readout, counter-screen | cell reporter, cycloheximide protein synthesis inhibition counterscreen | max response, % | hit rate 12% among 300,000; in the data active means max response mostly above about 13%, no sharp cut-off; inactive means mostly below about 14%; further: read at 38.3 µM for the half of the compounds with a filed dose; 0% is about no effect
# NS1 function inh: inhibitors of influenza NS1 protein function | AID 2326 | hit rate 0.4% among 270,000 | Potency, µM (titrated, usually from 46.1 µM), inactives show top-dose activity, positive = more growth; calls by dose curve; further: potency means the concentration at half of the fitted maximal effect; actives are rising curves; nearly all actives have a fitted effect of over 50% in size
#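 Growth recovery, yeast-based: influenza A NS1 expressed in S. cerevisiae causes slow growth, and suppressors are detected by OD600. The parent strain without NS1 is used as positive control.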
# The depositor's hits bear a star; ? = inconclusive; . = no result shown; [ ] = another dose, or the depositor's remark. This is a sample that favours compounds with a hit; in the whole collection about 21% have one here. Unless noted, the call rests on the fitted dose curve; in most records, active means well fitted inhibition curve with a large enough effect; inconclusive means small, poorly fitted or top-dose-only effect, or another doubt; inactive means no such curve, though single readings can be large or run the other way.
SMILES,Pf growth 48h,Pf growth 96h,Shiga toxin inh,CHX counter,NS1 function inh
Cc1cc(C(=O)CSc2nc3ccccc3[nH]2)c(C)n1CC1CCCO1 (configuration not stated),290%,-23%,90,21,-13%
Cc1ccccc1C(=O)NC1CC2CCCC(C1)N2C(=O)Nc1ccccc1 (configuration not stated),3%,41%,-4,0,-7%
Cc1cc(C(=O)N/N=C/c2ccc(C)s2)n[nH]1,93%,?,86*,29,11%
O=C1Cc2cc(S(=O)(=O)Nc3cccc([N+](=O)[O-])c3)cc3c2N1CCC3,-16%,6.6µM*,-15,1,28%
COc1ccc(-c2ccc3ccccc3n2)cc1OC,56%,159%,133*,46*,-16%
Cc1nn2c3c(cnc2c1-c1ccccc1)C(=O)CC(C)C3 (configuration not stated),.,.,.,.,-6%
CN(C)c1ccc(/C=N\Nc2nc(-c3ccccc3)cc(=O)[nH]2)cc1,2.3µM*,2.3µM*,-19,-1,5%
Cc1cc(OCc2cc(C(=O)NC(C)c3c(C)nn(C)c3C)no2)cc(C)c1Cl (configuration not stated),-21%,?,111*,41*,-15%
Clc1ccccc1CN1CCN(/N=C/C=C\c2ccco2)CC1,43%,22%,69*,16*,4%
COc1cccc(N(CC(=O)NCCSc2ccc(Cl)cc2)S(C)(=O)=O)c1,.,?,-8,-3,0%
O=C(N/N=C/c1cc(Br)ccc1OC(=O)c1ccc(Br)cc1)c1ccncc1,1.7µM*,15%,57,-2,-1%
Cc1c(C(=O)Nc2ccc3c(c2)CCC3)cccc1[N+](=O)[O-],105%,?,125*,95*,2%
CCC[C@@H]1CC2=CC(=O)CC[C@]2(C)[C@H]2CC[C@@]3(C)[C@@H](CC[C@@]34CCC(=O)O4)[C@H]12,.,.,-6,-9,.
Nc1ccc(C(=O)OCC(=O)NC(=O)c2ccccc2)cc1[N+](=O)[O-],37%,1%,.,.,.
O=[N+]([O-])c1ccc2nc(NCCCO)nc(-c3ccccc3)c2c1,?,12µM*,4,-5,-4%
O=C(Nc1nnc(C2CC2)s1)C1Cc2ccccc2CN1S(=O)(=O)c1ccccc1F (configuration not stated),?,?,76,41*,19%
Cc1ccc(C(=O)N/C(=C\c2cccs2)C(=O)NCCc2c[nH]c3ccccc23)cc1,-26%,?,-7,-3,9%
O=c1[nH]c(Nc2nc3ccccc3o2)nc2c1CCCC2,-15%,10%,76*,39*,0%
C=CCn1c(SCc2ccc(F)cc2)nnc1-c1sc2nc(C)cc(C)c2c1N,12%,?,-2,-1,-2%
O=c1c2ccccc2cnn1-c1nc2ccccc2s1,.,.,.,.,3%
CN(C(=O)Cc1noc2ccccc12)c1ccccc1,19%,?,21,18,11%
O=C(c1ccccc1)N1N=C(C(F)(F)F)CC1(O)c1ccccc1 (configuration not stated),0%,-12%,.,1,-28%
O=C(NCCN1CCOCC1)c1cccs1,37%,.,-16,-2,-4%
O=C(Nc1ccccc1)c1cccc(S(=O)(=O)Oc2ccc([N+](=O)[O-])cc2)c1,25%,?,-11,-4,9%
CC(NCC(O)COCCC12CC3CC(CC(C3)C1)C2)c1ccccc1 (configuration not stated),5.2µM*,30%,-17,-6,-36%
SMILES,Pf growth 48h,Pf growth 96h,Shiga toxin inh,CHX counter,NS1 function inh
O=C(C1CCC1)N1CCc2cc(S(=O)(=O)NC3CCCc4ccccc43)ccc21 (configuration not stated),.,19%,7,11,6%
Cc1cccc(CN2CC34CCC(CC3S2(=O)=O)O4)c1 (configuration not stated),.,.,10,9,.
O=C1C=C(c2ccccc2)CC(c2cccs2)C1n1cnc([N+](=O)[O-])c1 (configuration not stated),?,?,-18,-5,-22%
Cc1cc(NC(=O)CSc2nc3c(cc2C#N)CCC3)no1,131%,-2%,97*,29*,10%
Cc1ccc(N=Cc2ccc(N(C)C)cc2)cc1C,16%,?,23,10,.
CCc1nnc(NS(=O)(=O)c2ccc(N/C=C\C(=O)c3cccc(OC)c3)cc2)s1,-18%,427%,72*,32*,0%
NC(=O)c1ccc(CSc2nc3ccccc3s2)cc1,133%,268%,94*,48*,3%
COc1ccccc1CNC(=O)c1cccc(-c2ccc(C)c3ccccc23)n1,?,15µM*,-13,11,0%
Cc1cc(F)ccc1S(=O)(=O)N(C(=O)c1ccncc1)c1ccc(OC(=O)c2ccncc2)cc1,-18%,?,-14,-1,-6%
Cc1c(O)ccc(NC(=O)/C=C/c2ccccc2)c1C,13%,?,48*,12,-2%
Cc1ccc(C(C)C)cc1OCCOCCN1CCCC1,.,13%,-10,-3,-1%
CC(NC(=O)CSCc1ccccc1Br)c1ccccc1 (configuration not stated),0%,-1%,22,9,-10%
O=C(Oc1c(CN2CCOCC2)cc(Cl)c2cccnc12)c1ccccc1F,-13%,2.1µM*,72,13,.
O=C(NC1CCCCC1)c1n[nH]c2c1CCCCC2,?,47%,.,.,.
COC(=O)c1cc(-c2ccc(Cl)cc2)n[nH]1,37%,17%,47*,38*,-3%
Cc1ccc(NS(=O)(=O)c2c(C(=O)N3CCOCC3)c(C)n(C)c2C)cc1C,17%,-1%,23,8,2%
COc1cc(CNCc2ccccn2)ccc1OCc1ccc(Cl)c(Cl)c1,17%[5.75 µM],-21%,64*,20*,.
CN(CCN1CCOCC1)Cc1nc(-c2ccccc2)no1,-1%,18%,14,12*,1%
CC(C)(C)NC(=O)COC(=O)c1ccc2c(c1)C(=O)N(Cc1ccco1)C2=O,37%,20%,-16,-4,-13%
Cc1cc[n+](CC[n+]2ccc(C)cc2)cc1,-7%,13%,.,.,.
CC(C)(C)NC(=O)c1ccc(NC(=O)c2ccccc2-c2ccccc2C(=O)O)cc1,?,?,-10,1,17%
COCCn1c(=O)[nH]c(=O)c2c1nc(-c1cc(Br)c3c(c1)OCO3)n2Cc1ccccc1,?,?,-4,10,.
Cc1ccnc(NCc2c(O)ccc3ccccc23)c1,1%,0.093µM*,49,5,-10%
O=C(Nc1ccc2c(c1)ncn2C1CCCCC1)c1ccco1,-18%,-8%[5.75 µM],91*,37*,-133%
Cc1ccc(-c2cc(C(=O)NCc3cccs3)no2)cc1,104%,17%,23,9.1*,9%
CCOc1ccccc1N=C1SC(CC(=O)Nc2ccc(OC)cc2OC)C(=O)N1CCC1=CCCCC1 (configuration not stated),?,4.1µM*,-6,4,5%
O=S(=O)(Nc1ccc(N=Nc2ccc(O)c3ccccc23)cc1)c1ccccc1,2.3µM*,5.2µM*,12,6,?
O=C(c1ccc(S(=O)(=O)Nc2ccc(F)cc2)cc1)N1CCN(C(=O)c2ccco2)CC1,7%,.,-13,-1,-12%

# Assay outcomes as filed in PubChem BioAssay.
